Measured values from PubChem BioAssay AID1745853 (National Center for Advancing Translational Sciences (NCATS), 2022).
“And” between values parts separate entries of the source, which are not always exact repeats. Identical values can stand only once. The campaign covered roughly 25,000 compounds. About 970 (3.9%) were called active. Roughly 8% stayed inconclusive and do not appear here. The rule behind the calls is not given here. The sample as a whole holds a higher share of actives than the screen did.

How the values were obtained:
Assay in all cases: Primary Screen for Target Class Profiling of Small Molecule Inhibitors of Methyltransferases
[1] = target: Catechol O-methyltransferase (Homo sapiens) (UniProt P21964); settings: purified enzyme, MTase-Glo SAH luminescence; activity change, negative = inhibition: at 40 µM, stronger effect = lower value; outcome: 40 uM
Sequence of Catechol O-methyltransferase (Homo sapiens) (P21964 whole entry, looked up): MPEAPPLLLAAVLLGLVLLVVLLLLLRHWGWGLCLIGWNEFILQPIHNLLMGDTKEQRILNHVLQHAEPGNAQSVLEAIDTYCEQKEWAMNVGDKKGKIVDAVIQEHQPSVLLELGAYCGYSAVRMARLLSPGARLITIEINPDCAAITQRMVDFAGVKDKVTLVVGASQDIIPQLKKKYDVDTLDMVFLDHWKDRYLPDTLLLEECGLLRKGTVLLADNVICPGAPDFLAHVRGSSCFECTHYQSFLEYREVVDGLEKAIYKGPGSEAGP
Text: (§1) PI: Matthew D. Hall Ph.D. and Quinlin M. Hanson Ph.D.
(§2) National Center for Advancing Translational Sciences (NCATS)
(§3) National Institute of Health (NIH), Rockville, MD
(§4) Target class profiling (TCP) is a chemical biology approach amenable to investigating understudied biological targets. TCP is achieved by developing a generalizable assay platform and applying it to screen a curated set of compound libraries against representative members of a target class. Small molecule methyltransferases (SMMTase) are a subclass of methyltransferase that act on metabolites to modulate signaling pathways, metabolize xenobiotics, or balance the available methyl pool. We screened four curated libraries totaling 27,574 unique compounds against the SMMTases nicotinamide N-methyltransferase (NNMT), phenylethanolamine N-methyltransferase (PNMT), histamine N-methyltransferase (HNMT), glycine N-methyltransferase (GNMT), catechol O-methyltransferase (COMT), and guanidinoacetate N-methyltransferase (GAMT). The data generated by this TCP can be leveraged for informed tool molecule development. For example, in the associated publication we identified a chemotype of HNMT-selective inhibitors. Additionally, we identified a putative SMMTase-selective inhibitor with potential as a tool molecule for studying broader methyltransferase biology.
(§5) High-through put screening assays were developed at the National Center for Advancing Translational Science (NCATS) for the enzymes NNMT, PNMT, HNMT, GNMT, COMT, and GAMT. Enzymatic activity was measured as a function of SAM cofactor conversion using the MTase Glo kit (Promega) for all enzymes. All assays were performed in 1536-well format with substrates and SAM concentrations at KM values. Enzyme concentration and assay timing were optimized for 10-20% SAM conversion. Initial screening of 27,574 compounds was done as single-point assays using the highest compound concentration (40 uM). […] These compounds were replated in 11-point dose response and assayed against NNMT, PNMT, HNMT, GNMT, COMT, GAMT, and a counter-assay. The IC50 and efficacy (maximal response) values were determined for each dose-response curve. These values are also accounted for in the area under the curve (AUC) values.
(§6) PROTOCOL TABLE (as described by Inglese J, Shamu CE and Guy RK. 2007)
(§7) SEQUENCE No. (e.g., 1, 2, 3, etc.); […] (e.g., Cells, Incubation, Reagent, etc.); VALUE; DESCRIPTION.
(§8) 1; Reagent; 2 uL; SMMTase Enzyme (2x) in reaction buffer, columns 1- 48.
(§9) 2; Reagent; 1 uL; SAM (4x) in reaction buffer, columns 1-48.
(§10) 3; Controls; 23 nL; DMSO in column 4; sinefungin in DMSO (0 uM - 40 uM) in 7-point 1:2 dilution series (n = 2) in column 2.
(§11) 4; Compounds; 23 nL; Columns 5-48.
(§12) 5; Reagent; 1 uL; Substrate (4x) in reaction buffer, columns 2-48.
(§13) 6; Time; 20-30 min; Incubation.
(§14) 7; Reagent; 1 uL; MTase-Glo reagent (5X), columns 1-48.
(§15) 8; Time; 30 min; Incubation.
(§16) 9; Reagent; 5 uL; MTase-Glo Detection reagent, columns 1-48.
(§17) 10; Time; 30 min; Incubation, luminescence evolution.
(§18) 11; Detection; Luminescence; ViewLux uHTS Microplate Imager (PerkinElmer).
(§19) NOTES (numbers refer to Sequence numbers above)
(§20) 1, 2, 5. White Medium Binding Greiner 1536-well plates (Cat #789175-F, Greiner Bio-One, Monroe, NC); Reaction buffer: 50 mM Tris, pH 8.0, 3 mM MgCl2, 1 mM EDTA, 50 mM NaCl, 1 mM DTT, and 0.1 mg/mL BSA. Evaporation was prevented by covering assay plates with metal lids containing holes to allow gas diffusion.
(§21) 1. Six SMMTase were profiled: HNMT, GNMT, PNMT, COMT, NNMT, GAMT
(§22) 5. The corresponding substrate was used for each enzyme: HNMT - 5.3 uM Histamine; GNMT - >500 uM Glycine; PNMT - 16.2 uM Norephinephrine; COMT - 13.7 uM Norephinephrine; NNMT - 3.8 uM Nicotinamide; GAMT - 2.5 uM Guanidinoacetate.6, 8, 10. Room temperature
(§23) 6. Final reaction conditions: 10 nM COMT, 5 uM SAM, 15 uM norepinephrine, 50 mM Tris, pH 8.0, 3 mM MgCl2, 1 mM EDTA, 50 mM NaCl, 1 mM DTT, and 0.1 mg/mL BSA; refer to tables 2 and S1 for specific timing.
8. […]

[2] = target: Glycine N-methyltransferase (Homo sapiens) (UniProt Q14749); settings: purified enzyme, MTase-Glo SAH luminescence; measured here: GNMT inhibition; at 40 µM; stronger effect = lower value
Sequence of Glycine N-methyltransferase (Homo sapiens) (Q14749 whole entry, looked up): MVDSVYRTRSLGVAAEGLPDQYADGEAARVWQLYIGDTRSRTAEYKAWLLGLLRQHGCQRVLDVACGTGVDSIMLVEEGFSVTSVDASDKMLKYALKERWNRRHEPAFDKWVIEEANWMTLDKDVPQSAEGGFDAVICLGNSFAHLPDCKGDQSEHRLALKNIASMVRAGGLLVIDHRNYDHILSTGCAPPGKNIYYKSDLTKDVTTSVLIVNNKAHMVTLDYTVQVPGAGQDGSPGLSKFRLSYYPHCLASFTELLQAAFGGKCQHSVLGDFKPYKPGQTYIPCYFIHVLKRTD
Text: as §1, §2, §3, §4, §5, §6, §7, §8, §9, §10, §11, §12, §13, §14, §15, §16, §17, §18, §19, §20, §21, §22, §23
8. […]

[3] = target: Guanidinoacetate N-methyltransferase (Homo sapiens) (UniProt Q14353); settings: purified enzyme, MTase-Glo SAH luminescence; measured here: GAMT inhibition; at 40 µM; stronger effect = lower value
Text: as §1, §2, §3, §4, §5, §6, §7, §8, §9, §10, §11, §12, §13, §14, §15, §16, §17, §18, §19, §20, §21, §22, §23
8. […]

[4] = target: Histamine N-methyltransferase (Homo sapiens) (UniProt P50135); settings: purified enzyme, MTase-Glo SAH luminescence; measured here: HNMT inhibition; at 40 µM; stronger effect = lower value
Sequence of Histamine N-methyltransferase (Homo sapiens) (P50135 whole entry, looked up): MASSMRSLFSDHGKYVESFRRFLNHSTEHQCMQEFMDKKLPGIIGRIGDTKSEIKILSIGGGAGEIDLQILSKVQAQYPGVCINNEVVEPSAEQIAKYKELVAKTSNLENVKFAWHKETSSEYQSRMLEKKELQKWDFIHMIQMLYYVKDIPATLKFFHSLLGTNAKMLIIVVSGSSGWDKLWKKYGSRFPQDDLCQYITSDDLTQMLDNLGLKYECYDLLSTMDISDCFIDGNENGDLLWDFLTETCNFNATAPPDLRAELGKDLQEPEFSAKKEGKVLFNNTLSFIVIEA
Text: as §1, §2, §3, §4, §5, §6, §7, §8, §9, §10, §11, §12, §13, §14, §15, §16, §17, §18, §19, §20, §21, §22, §23
8. […]

[5] = target: Nicotinamide N-methyltransferase (Homo sapiens) (UniProt P40261); settings: purified enzyme, MTase-Glo SAH luminescence; measured here: NNMT inhibition; at 40 µM; stronger effect = lower value
Sequence of Nicotinamide N-methyltransferase (Homo sapiens) (P40261 whole entry, looked up): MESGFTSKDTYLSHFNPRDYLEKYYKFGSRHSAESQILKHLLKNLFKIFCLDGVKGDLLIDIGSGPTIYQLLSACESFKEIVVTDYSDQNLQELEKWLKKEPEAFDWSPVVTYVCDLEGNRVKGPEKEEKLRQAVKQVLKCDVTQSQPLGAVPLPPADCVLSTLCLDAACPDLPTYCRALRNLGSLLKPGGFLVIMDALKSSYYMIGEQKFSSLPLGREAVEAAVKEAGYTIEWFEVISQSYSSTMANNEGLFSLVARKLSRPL
Text: as §1, §2, §3, §4, §5, §6, §7, §8, §9, §10, §11, §12, §13, §14, §15, §16, §17, §18, §19, §20, §21, §22, §23
8. […]

[6] = target: Phenylethanolamine N-methyltransferase (Homo sapiens) (UniProt P11086); settings: purified enzyme, MTase-Glo SAH luminescence; measured here: PNMT inhibition; at 40 µM; stronger effect = lower value
Sequence of Phenylethanolamine N-methyltransferase (Homo sapiens) (P11086 whole entry, looked up): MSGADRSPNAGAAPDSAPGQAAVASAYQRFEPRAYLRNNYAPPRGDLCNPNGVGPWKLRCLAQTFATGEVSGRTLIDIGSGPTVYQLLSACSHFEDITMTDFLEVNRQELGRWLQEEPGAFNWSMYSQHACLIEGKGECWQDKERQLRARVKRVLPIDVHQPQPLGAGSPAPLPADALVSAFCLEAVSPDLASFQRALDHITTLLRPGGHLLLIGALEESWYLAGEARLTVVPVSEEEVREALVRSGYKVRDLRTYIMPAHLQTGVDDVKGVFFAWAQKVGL
Text: as §1, §2, §3, §4, §5, §6, §7, §8, §9, §10, §11, §12, §13, §14, §15, §16, §17, §18, §19, §20, §21, §22, §23
8. […]
% is set by controls: 0 for no effect and ±100 for the full control effect.

COc1ccc(CCN2C(=O)c3ccc(-c4ccco4)n3CC2(C)C(=O)NCc2ccc(Cl)cc2)cc1OC (stereo unspecified)
activity change, negative = inhibition [1]: 0.852% (inactive) | activity change, negative = inhibition [2]: -6.96% | activity change, negative = inhibition [3]: 1.72% | activity change, negative = inhibition [4]: 2.32% | activity change, negative = inhibition [5]: -28.2% | activity change, negative = inhibition [6]: -1.05%

COc1cc(N)c(Cl)cc1C(=O)NC[C@@H]1CCN2CCC[C@@H]12
activity change, negative = inhibition [1]: -17.2% (inactive) | activity change, negative = inhibition [2]: -4.41% | activity change, negative = inhibition [3]: -14.1% | activity change, negative = inhibition [4]: -11.2% | activity change, negative = inhibition [5]: -21.4% | activity change, negative = inhibition [6]: -18.4%

Cc1cn(CCN2CCN(c3ccccc3-c3cc(C#N)cc(C(=O)NCCCN4CCCC4)c3)CC2)c2ccccc12
activity change, negative = inhibition [1]: -11% (active) and 25.9% (active) | activity change, negative = inhibition [2]: 0.523% and -14.2% | activity change, negative = inhibition [3]: 12% | activity change, negative = inhibition [4]: -86.5% and -77.8% | activity change, negative = inhibition [5]: -17.4% and 7.48% | activity change, negative = inhibition [6]: -1.62% and 35.5%

Cc1cc2c(F)c(Oc3ncnn4cc(OCC(C)O)c(C)c34)ccc2[nH]1 (stereo unspecified)
activity change, negative = inhibition [1]: 3.68% (inactive) | activity change, negative = inhibition [2]: 3.84% | activity change, negative = inhibition [3]: 9.85% | activity change, negative = inhibition [4]: 8.7% | activity change, negative = inhibition [5]: -17.3% | activity change, negative = inhibition [6]: -3.09%

COc1cccc(S(=O)(=O)N2CCC([C@H]3[C@@H](OC)C(=O)N3C(C)C)CC2)c1
activity change, negative = inhibition [1]: -16.7% (inactive) | activity change, negative = inhibition [2]: -11% | activity change, negative = inhibition [3]: -0.234% | activity change, negative = inhibition [4]: -8.83% | activity change, negative = inhibition [5]: -11.7% | activity change, negative = inhibition [6]: -7.58%

Cn1c(=O)c2ccc(C(=O)NC3CCCCC3)cc2n2c(SCc3cccc(Cl)c3)nnc12
activity change, negative = inhibition [1]: 2.97% (inactive) | activity change, negative = inhibition [2]: 2.72% | activity change, negative = inhibition [3]: 0.691% | activity change, negative = inhibition [4]: 2.66% | activity change, negative = inhibition [5]: 1.84% | activity change, negative = inhibition [6]: 5.9%

CCCS(=O)(=O)NCC1Cn2cccc2C(=O)N1CCOC (stereo unspecified)
activity change, negative = inhibition [1]: 2.41% (inactive) | activity change, negative = inhibition [2]: 0.792% | activity change, negative = inhibition [3]: -0.491% | activity change, negative = inhibition [4]: 0.026% | activity change, negative = inhibition [5]: -3.41% | activity change, negative = inhibition [6]: 0.672%

Cc1ccc(Cn2c(=O)c3ccccc3n3c(CCC(=O)NCc4ccc5c(c4)OCO5)nnc23)cc1
activity change, negative = inhibition [1]: -5.97% (inactive) | activity change, negative = inhibition [2]: -13.5% | activity change, negative = inhibition [3]: 2.22% | activity change, negative = inhibition [4]: -2.65% | activity change, negative = inhibition [5]: -2.38% | activity change, negative = inhibition [6]: -7.16%

COCCN1CC2(CCC1=O)CCN(C(=O)[C@@H]1C[C@@H](O)CN1)CC2
activity change, negative = inhibition [1]: 4.29% (inactive) | activity change, negative = inhibition [2]: -0.827% | activity change, negative = inhibition [3]: -1.32% | activity change, negative = inhibition [4]: 1.21% | activity change, negative = inhibition [5]: 0.29% | activity change, negative = inhibition [6]: -19.8%

CCCc1sc(NC(=O)C[C@H]2NC(=O)c3ccccc3NC2=O)nc1C(=O)OC
activity change, negative = inhibition [1]: -0.596% (active) | activity change, negative = inhibition [2]: -52% | activity change, negative = inhibition [3]: 0.55% | activity change, negative = inhibition [4]: -1.11% | activity change, negative = inhibition [5]: -24.7% | activity change, negative = inhibition [6]: -7.16%

CCN(CC)CCCC(C)Nc1ccnc2cc(Cl)ccc12 (stereo unspecified)
activity change, negative = inhibition [1]: 5.5% (active) and -5.08% (active) | activity change, negative = inhibition [2]: -0.101% and -1.02% | activity change, negative = inhibition [3]: 6.48% and -3.06% | activity change, negative = inhibition [4]: -64.7% and -54.2% | activity change, negative = inhibition [5]: -4.26% and -11.8% | activity change, negative = inhibition [6]: 6.95% and -8.55%
